# Many of the other results were omitted from the sample, so hits are more common in it than they were.
# CXXC DNA block: blocks binding of human MLL CXXC domain to DNA; MLL-CXXC / FITC-HOXA9 DNA fluorescence polarization; Potency, µM (highest dose often 115 µM), without a hit: top-dose activity change, negative = inhibition, most hits filed as inhibitors; 290,000 compounds, 0.037% hits; AID 2662; active = well fitted inhibition curve with a large enough effect in the polarisation, with a control signal flat, not every such curve was filed as active; inconclusive = small, poorly fitted or top-dose-only effect, or effect the other way, or a change in a side signal; inactive = no such curve, though single readings can be large or run the other way; the % refers to the polarisation; also: potency is read from the fitted curve at half-maximal effect
#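 Steps: dispense CXXC domain solution (7 uM) → pin compounds or unlabeled HOX-A9 DNA control → 5 min ambient → add FLSN-HOX-A9 solution (50 nM) → spin → 30 min ambient → fluorescence polarization. Tris pH 7.5/NaCl/DTT/BSA buffer.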
# Menin MLL FP FL: inhibitors of human menin-MLL interaction, wild-type MLL peptide; Fluorescence polarization, fluorescein-MLL peptide displacement from menin; FP activity change, % at 61.4 µM; 290,000 tested, under 10 active; AID 1766; active = well fitted curve in the direction sought with a large enough effect in the polarisation, not every such curve was filed as active; inconclusive = small, poorly fitted or top-dose-only effect, or effect the other way, or a change in a side signal; inactive = no such curve, though single readings can be large or run the other way; the % refers to the polarisation; also: % of control where 0% means no effect
# p53 reactivation: restores transcriptional activity of mutant p53; 320,000 compounds, 0.063% hits; H1299 p53-A138V BP100-luciferase reporter, luminescence, 24 h; Potency, µM (titrated, usually from 92.2 µM), for the others: at the top dose activity change, positive = activation, actives largely listed as activators; active = well fitted activation curve with a large enough effect; inconclusive = small, poorly fitted or top-dose-only effect; inactive = no such curve, though single readings can be large or run the other way; also: potency is read from the fitted curve at half-maximal effect; % of control where 0% means no effect; nearly all actives have a fitted effect of over 45% in size
#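 p53-null H1299 cells stably carrying temperature-sensitive p53-A138V and a BP100-luciferase reporter were pinned with compounds (4-point, 1:5 series) and held 24 hrs at 37 deg C. Luminescence was read 10 min after detection reagent.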
# Menin MLL FP TR: displaces Texas Red mutant MLL peptide from human menin; Potency, µM (doses to about 61.6 µM), for inactives: at the top dose FP activity change, negative = inhibition, actives largely listed as inhibitors; AID 1768; O00255; 270,000 compounds, 0.23% hits; Menin + Texas Red MLL mutant peptide, fluorescence polarization; active = well fitted inhibition curve with a large enough effect in the polarisation, with a control signal flat, not every such curve was filed as active; inconclusive = small, poorly fitted or top-dose-only effect, or effect the other way, or a change in a side signal; inactive = no such curve, though single readings can be large or run the other way; the % refers to the polarisation; also: potency is read from the fitted curve at half-maximal effect; % of control where 0% means no effect
# ClpP mod: qHTS Assay for Activators of ClpP; ATP-dependent Clp protease proteolytic subunit (Bacillus subtilis (strain 168)), P80244; purified B. subtilis ClpP, FRET peptide cleavage, 20 min; Potency, µM (titrated, usually from 57.5 µM), for the others: at the highest dose activity change, negative = active; 340,000 compounds, 1.9% hits; AID 651965, 2013; active = well fitted falling curve with a large enough effect; inconclusive = small, poorly fitted or top-dose-only effect; inactive = no such curve, though single readings can be large or run the other way; also: potency is read from the fitted curve at half-maximal effect; the source files actives as falling curves though it sought activators and does not explain the sign; nearly all actives have a fitted effect of over 65% in size
#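 ClpP 10 microg/mL final, pH 8 Tris/KCl buffer with BSA, glycerol, Tween-20; compound pinned in; FRET-FV substrate; RT 20 min; Ex320/Em430; ΔFRET vs ADEP 5.8 microM, DMSO, no enzyme.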
# * hit, by the source's call; ? = inconclusive; . = no result shown; [ ] = another dose, or the depositor's remark.
SMILES,CXXC DNA block,Menin MLL FP FL,p53 reactivation,Menin MLL FP TR,ClpP mod
N#Cc1c(C(F)(F)F)cc(-c2ccco2)nc1SCc1ccncc1,-3%,?,6%,19%,25µM*
CC1=C(C(N)=O)C(c2cccs2)n2nc(-c3cccc(C)c3)nc2N1 (stereo not given),-4%,2,-4%,-16%,-3%
Cc1ccc(N=Cc2ccc(N(C)C)cc2)cc1,-16%,0,9%,5%,-3%
Cn1c(N)c(C(=O)COC(=O)CNC(=O)c2ccccc2Cl)c(=O)n(C)c1=O,.,.,-2%,.,1%
Cc1oc(-c2ccccc2)nc1Cn1cccc1C1=NC(c2ccccc2)CO1 (stereo not given),7%,0,8%,?,?
CCN(CC(=O)Nc1cc(Cl)ccc1C)C(=O)c1cc([N+](=O)[O-])ccc1N1CCOCC1,.,.,1%,.,2%
Fc1ccc(-c2csc(-c3nc(-c4ccc(Br)s4)cs3)n2)cc1,.,.,.,.,-3%
O=C(C[n+]1cccc2cccc(O)c21)c1ccc(F)cc1,.,.,.,.,-4%
O=C(c1nc2nc(-c3ccccc3)cc(C(F)(F)F)n2n1)N1CCCCC1,-3%,5,-7%,-7%,28µM*
O=c1oc2cc(OCc3ccc([N+](=O)[O-])cc3)ccc2c2c1CCCC2,4%,4,3%,3%,-7%
COc1ccc(/C=N/NC(=O)c2nc(Cl)c(Cl)c(N)c2Cl)cc1COc1ccc(F)cc1F,17%,1,-13%,?,7.9µM*
CCOC(=O)c1ccccc1NC(=O)c1cn(-c2ccc(C)c(C)c2)c(=O)c2ccccc12,-1%,5,-17%,-2%,13µM*
Cc1cccn2cc(-c3ccc(F)cc3)nc12,-4%,1,.,0%,18µM*
CCC[C@H](NC(C)=O)C(=O)N[C@H]1CC(=O)ONCCCC[C@@H](C(N)=O)NC(=O)[C@H](Cc2c[nH]c3ccccc23)NC(=O)[C@H](CCCN=C(N)N)NC(=O)[C@@H](Cc2ccc3ccccc3c2)NC(=O)[C@H](Cc2cnc[nH]2)NC1=O,.,1,.,0%,.
COc1ccc(C(=O)CC(=O)c2ccc(C(C)(C)C)cc2)cc1,0%,3,.,-2%,-20%
COc1cc2nc(N3CCCN(C)CC3)nc(NC3CCN(C)C3)c2cc1OC (stereo not given),.,.,.,.,4%
O=C(N/N=C/c1cn(-c2cccs2)nc1-c1ccccc1)c1ccccc1Br,?,-1,?,?,22µM*
Cc1ccc2[nH]c3c(=O)n(CCCN4CCOCC4)cnc3c2c1,-5%,-2,5%,-4%,14µM*
O=C(OCCNC(=O)c1cc2ccccc2oc1=O)c1cccnc1,5%,-2,13%,7%,?
CN(C)CCNc1oc(-c2cccc(Cl)c2)nc1C#N,3%,4,6%,-1%,16µM*
Cc1ccc(-c2cc(C(=O)N3N=C(C(F)F)CC3(O)C(F)F)c3ccccc3n2)cc1C (stereo not given),-16%,3,?,-12%,25µM*
COc1ccc(Cl)cc1-c1ccc(C(=O)O)o1,.,-1[94.6 µM],.,-7%[94.6 µM],.
COc1cccc(-c2nc3c(c(C)nn3-c3ccccc3)c3cc(OC)c(OC)cc23)c1,.,.,.,.,5%
CCNS(=O)(=O)c1ccc2c3c(cccc13)C(=O)N2,9%,0,2%,2%,32µM*
CCN(CC)c1ccc(-c2nc(-c3ccccc3C)no2)cc1[N+](=O)[O-],.,.,.,.,0%
SMILES,CXXC DNA block,Menin MLL FP FL,p53 reactivation,Menin MLL FP TR,ClpP mod
CC(=O)Nc1ccc(S(=O)(=O)NC(CC(=O)N(C)Cc2ccccc2)C(C)C)cc1 (stereo not given),3%,4,-5%,-5%,14µM*
COc1ccc(NC2CCN(C3CC(=O)N(c4ccc(F)c(Cl)c4)C3=O)CC2)cc1 (stereo not given),5%,0,5%,12%,2.8µM*
c1csc(-c2ccc3ccccc3n2)c1,-8%,0,17%,-1%,14µM*
N#Cc1nc(-c2cccs2)oc1N1CCN(c2ccccc2)CC1,1%,-3,-11%,6%,28µM*
CCN(CC)CCN1C(=O)c2ccccc2NC1c1cc(OC)c(OC)c(OC)c1 (stereo not given),2%,5,-8%,-10%,13µM*
COc1ccc(OCCN(C)CC(=O)Nc2c(C)cccc2C)cc1,32%,0,-3%,?,20µM*
COC(=O)C1=CN(CCCN2CCCC2=O)C=C(C(=O)OC)C1c1cccs1,-13%,-1,-12%,-11%,28µM*

# Source: PubChem BioAssay (National Center for Advancing Translational Sciences (NCATS))
